Bioassay records as filed in PubChem.
NR1D1 modulator: modulators of human Rev-erb alpha DNA binding. P20393. Rev-erbα–FITC-DNA binding, fluorescence polarization, 90 min. activity, % at 10 µM. 370,000 compounds, 0.79% hits;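 active = activity above about 14%, limit read from the data; passing the limit was not always enough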
EP2 modulator: EP2 receptor (human) modulation. P43116. EP2-expressing cells, cAMP HTRF FRET, PGE2 co-stimulation. induction, % at 25 µM. 260,000 compounds, 0.83% hits. AID 940;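 active = compounds whose cAMP rise, as percent of the full-agonist control response, exceeds 60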;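 also: rat C6 glioma line stably carrying human EP2 under a CMV promoter; the protocol text gives 20 µM as final concentration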
Target sequence (P43116 whole entry, looked up): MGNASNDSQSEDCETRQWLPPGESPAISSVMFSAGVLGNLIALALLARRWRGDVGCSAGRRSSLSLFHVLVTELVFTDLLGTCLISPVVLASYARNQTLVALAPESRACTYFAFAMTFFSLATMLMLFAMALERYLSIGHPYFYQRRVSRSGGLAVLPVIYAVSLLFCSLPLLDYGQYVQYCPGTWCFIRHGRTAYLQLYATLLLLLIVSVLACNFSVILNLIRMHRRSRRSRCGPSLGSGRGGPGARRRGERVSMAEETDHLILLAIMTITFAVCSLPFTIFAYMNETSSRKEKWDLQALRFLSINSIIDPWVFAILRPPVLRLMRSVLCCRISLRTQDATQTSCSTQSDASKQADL
RAM inhibit: yeast RAM network inhibition | S. cerevisiae dse1pr::URA3 reporter, 5-FOA growth OD615, 2 d; analog-sensitive cbk1-as2 kinase mutant strain | inhibition, % at 50 µM | 190,000 compounds, 1.8% hits | AID 868;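 active = inhibition above a set limit, 3 SD over mean compound inhibition, cut at about 8.4% in these data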;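 also: inhibition rescues growth on 5-FOA so higher OD means more RAM inhibition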
SKN-1 inh: blocks SKN-1 activity in C. elegans; inhibition, % at 21.8 µM; 360,000 compounds, 0.49% hits; C. elegans VP596 Pgst-4::GFP/RFP ratio, acrylamide-induced, 24 h; AID 624304;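 active = interference check ratio from 0.5 to 1.5 plus GFP to RFP signal ratio inhibition reaching or exceeding a fixed threshold, cut at about 30% in these data, passing the limit was not always enough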
PG9 Ab binder: small molecules binding HIV-1 gp120 antibody PG9; TR-FRET gp120-PG9 antibody binding; inhibition, % at 6.7 µM; 360,000 compounds, 0.43% hits; AID 624416; in the data active = inhibition above about 8.5%
PGE2 EP2 inh: blocks the human prostaglandin E2 receptor EP2 | P43116 | C6 glioma cells expressing human EP2, cAMP TR-FRET; cells stimulated with saturating PGE2 | inhibition, % at 25 µM | 260,000 compounds, 0.52% hits | AID 1422;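 active = percent inhibition above 40 after rounding to a whole number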;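 also: rat C6 glioma host cells with rolipram phosphodiesterase inhibitor present; the protocol text gives 20 µM as final concentration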
EP2 cAMP induct: human EP2 receptor cAMP induction, negative in counter-screens; shares compounds with EP2 modulator; 1,300 compounds, 47% hits; C6 glioma EP2 cells, cAMP HTRF induction; plus low (about EC15) PGE2 agonist; calls only at 20 µM (by protocol); AID 1080;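 active = cAMP induction above 50% in the main assay while under 30% in all four parallel counter assays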;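 also: rat C6 glioma cells stably expressing human EP2 receptor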
A number is an active result; n = inactive; x = no result shown; + = active, no number; ! = repeats disagree. Sampled rows, rich in hits. Any-hit rate of the full collection: about 2.9%.

SMILES	NR1D1 modulator	EP2 modulator	RAM inhibit	SKN-1 inh	PG9 Ab binder	PGE2 EP2 inh	EP2 cAMP induct
S=c1[nH]nc(-c2ccco2)n1/N=C/c1ccc(Cl)cc1Cl	n	78.4	n	n	n	n	+
O=C(Cc1ccc(Cl)cc1)Nc1cccc(S(=O)(=O)Nc2ccccc2F)c1	n	n	n	n	n	n	x
C=CCNc1cc(C)nc2c(-c3ccc(OC)cc3)c(C)nn12	x	n	x	x	x	x	x
O=C(Nc1cccc(C(=O)O)c1)/C(=C\c1ccc2c(c1)OCO2)NC(=O)c1ccccc1Cl	n	x	x	n	n	x	x
O=C(CCCCCn1c(SCC(=O)c2ccccc2)nc2ccccc2c1=O)NCc1ccco1	n	n	n	n	n	n	x
COc1ncnc2c1oc1nc(CC(C)C)c3c(c12)CCCC3	n	67.6	n	n	n	n	+
CCC(C)(C)n1nnnc1C(c1cc2ccc(C)cc2[nH]c1=O)N1CCCC2(CCCCC2)C1 (stereo not drawn)	x	n	x	x	x	n	x
CCOC(=O)CNC(=O)CSc1nnc(-c2cccc(C)c2)o1	x	n	x	x	x	n	x
CC(CCC(=O)O)C1CC[C@@]2(C)C3C(=O)CC4C(C)(C)C(O)CC[C@]4(C)C3C(=O)C[C@]12C (stereo partly drawn)	n	n	x	n	n	n	x
CC(C)COc1ccc(-c2nn(-c3ccccc3)cc2/C=C2/SC(=S)N(CC(=O)O)C2=O)cc1	n	x	x	n	n	x	x
CCCn1c(SCC(=O)NNC(=O)C(C)C)nc2c1c(=O)n(C)c(=O)n2C	x	n	x	x	x	n	x
CC(C)(C)C(=O)Nc1ccc(S(=O)(=O)N2CCOCC2)cc1	x	n	x	x	x	n	x
COc1cccc2[nH]c3c(N4CCCCC4)ncnc3c12	n	94	n	n	n	n	+
Cc1ccc2[nH]c(=O)c(CN(Cc3ccc(F)cc3)C(c3nnnn3C(C)(C)C)C(C)C)cc2c1 (stereo not drawn)	x	n	x	x	x	n	x
CC1(c2cc([N+](=O)[O-])cc([N+](=O)[O-])c2)CC(C)(C)N(C(=O)c2ccccc2)c2ccccc21 (stereo not drawn)	n	74.1	n	n	n	n	n
NC(=O)CSc1nnc(-c2cccc(S(=O)(=O)N3CCOCC3)c2)n1C1CCCCCC1	n	80.7	n	n	n	n	n
Cc1ccc(C2(NCc3ccnn3C3CCCCO3)CC2)cc1 (stereo not drawn)	x	n	x	x	x	n	x
Cc1ccc(CCC(=O)N2CCC3(CC2)NC(=O)c2ccccc2N3)o1	x	n	x	x	x	x	x
C=CCSc1ncnc2sc(C)c(C)c12	n	n	n	n	n	n	n
COc1c(O)ccc(/C=C(\C#N)c2nc3ccccc3[nH]2)c1[N+](=O)[O-]	n	78.6	n	n	n	n	+
Cc1cc(NCc2ccccn2)n2c(nc3ccccc32)c1C#N	n	n	n	n	n	n	x
Cn1cccc1/C=C1\CC(C(C)(C)C)C/C(=C\c2cccn2C)C1=O (stereo not drawn)	n	70.7	n	n	n	n	+
Cc1ccc(-n2nnnc2SCC(=O)NNC(=O)c2ccco2)cc1	x	n	x	x	x	n	x
O=C(CSc1ccc(-c2nc3ccccc3[nH]2)cn1)Nc1ccccc1-c1ccccc1	x	n	x	x	x	n	x
Cc1ccc(/C=C/c2nc3ccccc3c(=O)n2CCc2ccccc2)cc1	n	80.7	10.1	n	n	n	+
SMILES	NR1D1 modulator	EP2 modulator	RAM inhibit	SKN-1 inh	PG9 Ab binder	PGE2 EP2 inh	EP2 cAMP induct
CCOC(=O)c1c(NC(=O)CSC(=S)N(C)C)sc(C)c1C	n	66.1	n	n	n	n	+
COc1ccc(C(=O)N2CCCC(c3ccnc4cc(C)nn34)C2)cc1OC (stereo not drawn)	x	n	x	x	x	x	x
COc1ccccc1N(CC(=O)NCc1ccco1)S(=O)(=O)c1ccc(C)cc1	n	x	x	n	n	x	x
CCCCCCC/C=C\CCCCCCCCC(=O)O	x	94.2	x	x	x	n	+
COc1ccc2c(CC(=O)OCC(=O)Nc3cccc(C)c3)coc2c1	n	x	x	n	n	x	x
CCc1ccccc1NC1c2ccccc2C(=O)N1c1cc(C)ccn1 (stereo not drawn)	n	81.2	n	n	n	n	n
Cc1csc(NC(=O)c2ccccc2)c1C#N	x	n	x	x	x	n	x
CC(C)Cc1nc2oc3c(Cl)ncnc3c2c2c1CCCC2	n	n	x	n	n	n	x
c1ccc(CCc2ccccc2-c2nc(-c3cccnc3)no2)cc1	n	81.5	n	n	n	n	+
COc1cc(NC(=O)c2cc(-c3ccc(C)cc3)on2)c(OC)cc1Cl	x	n	x	x	x	n	x
Clc1cccc(Cl)c1CSc1nnc(-c2ccncc2)n1Cc1ccco1	x	n	x	x	x	n	x
NS(=O)(=O)c1ccc(NS(=O)(=O)c2ccc(NC(=O)c3ccc(-c4ccccc4)cc3)cc2)cc1	n	n	n	n	n	x	x
COc1ccc(N(CC(=O)Nc2cccc(N(C)S(C)(=O)=O)c2)S(=O)(=O)c2ccc(C)cc2)cc1	n	n	n	n	n	n	x
CCOC(=O)c1c(NC(=O)c2ccoc2C)sc(C)c1C	n	76.9	n	n	n	n	n
CCOc1ccccc1COC(=O)c1cccc(-n2cnnn2)c1	n	70.9	n	n	n	n	n
COc1ccc(N2CCN(c3nc4c(c(=O)[nH]c(=O)n4C)n3Cc3cccc(C)c3)CC2)cc1	n	70.1	n	n	n	n	n
COc1cnc(SCc2c(Cl)cccc2Cl)nc1Cl	n	73.6	n	n	n	n	+
C=CCN1C(=O)N(/C=C/C)c2cccc3cccc1c23	n	68.2	n	n	n	n	+
Cc1cccc2cc(C#N)c(NCCNS(=O)(=O)c3ccc(Br)cc3)nc12	x	n	x	x	x	n	x
CCn1c2ccccc2c2cc(NC(=O)CNCc3ccccc3OC)ccc21	n	x	x	n	n	x	x
CC(C)CCn1c(N2CCN(c3cccc(Cl)c3)CC2)nc2c1c(=O)[nH]c(=O)n2C	n	65.0	n	n	n	n	n
CCc1ccc(NC(=S)N(Cc2ccccc2)Cc2ccccn2)cc1	n	70.0	n	n	n	n	n
CCOC(=O)C1=CN(CC2CCCO2)C=C(C(=O)OCC)C1c1ccccc1C(F)(F)F (stereo not drawn)	n	73.6	n	n	n	n	n
O=C(Oc1ccc2ccccc2c1)N1CCOCC1	x	n	x	x	x	n	x
Cc1ccc(OCC(=O)NNC(=O)C2CCN(c3ncccn3)CC2)cc1	n	64.9!	n	n	n	n	n
SMILES	NR1D1 modulator	EP2 modulator	RAM inhibit	SKN-1 inh	PG9 Ab binder	PGE2 EP2 inh	EP2 cAMP induct
Cc1ccc(CSc2ncnc3c2cnn3Cc2ccccc2)cc1C	n	66.5	n	n	n	n	n
COc1ccccc1N1CCN(C(=O)CN(c2ccc(Cl)cc2)S(C)(=O)=O)CC1	x	n	x	x	x	n	x
O=C(CCSc1nc(-c2ccco2)cc(C(F)(F)F)n1)N1CCCCCC1	x	n	x	x	x	n	x
COc1cc(C2Oc3cc(C4Oc5cc(O)cc(O)c5C(=O)C4O)ccc3OC2CO)ccc1O (stereo not drawn)	n	80.1	n	n	n	n	n
C=CCSc1nc2sc(C)c(C)c2c(=O)n1CC=C	n	71.2	n	n	n	n	n
O=C(NNc1ccc([N+](=O)[O-])cc1[N+](=O)[O-])C1C2CCCCC21 (stereo not drawn)	n	65.2	n	n	n	n	+
CC1Cc2ccccc2N1C(=O)CSc1nnc(Cc2ccccc2)n1CCc1ccccc1 (stereo not drawn)	n	65.9	n	n	n	x	n
CC1=CC2C(CC1=O)C(C)=CCC2C(C)C (stereo not drawn)	x	n	x	x	x	n	+
CO/N=C/C(=N\Nc1ccccc1)C(=O)c1ccccc1	n	84.3	n	n	n	n	+
